# ALOX12 inh: Primary qHTS assay for inhibitors of human arachidonate 12S-lipoxygenase (ALOX12): Round 2. purified 12hLO, xylenol orange hydroperoxide absorbance. Potency, µM (titrated, usually from 108 µM), for inactives: at the highest dose activity change, negative = inhibition, usual class: inhibitors. 580,000 tested, 1.1% active. AID 1671190, 2021; also: potency is read from the fitted curve at half-maximal effect
# Target sequence (P18054 whole entry, looked up): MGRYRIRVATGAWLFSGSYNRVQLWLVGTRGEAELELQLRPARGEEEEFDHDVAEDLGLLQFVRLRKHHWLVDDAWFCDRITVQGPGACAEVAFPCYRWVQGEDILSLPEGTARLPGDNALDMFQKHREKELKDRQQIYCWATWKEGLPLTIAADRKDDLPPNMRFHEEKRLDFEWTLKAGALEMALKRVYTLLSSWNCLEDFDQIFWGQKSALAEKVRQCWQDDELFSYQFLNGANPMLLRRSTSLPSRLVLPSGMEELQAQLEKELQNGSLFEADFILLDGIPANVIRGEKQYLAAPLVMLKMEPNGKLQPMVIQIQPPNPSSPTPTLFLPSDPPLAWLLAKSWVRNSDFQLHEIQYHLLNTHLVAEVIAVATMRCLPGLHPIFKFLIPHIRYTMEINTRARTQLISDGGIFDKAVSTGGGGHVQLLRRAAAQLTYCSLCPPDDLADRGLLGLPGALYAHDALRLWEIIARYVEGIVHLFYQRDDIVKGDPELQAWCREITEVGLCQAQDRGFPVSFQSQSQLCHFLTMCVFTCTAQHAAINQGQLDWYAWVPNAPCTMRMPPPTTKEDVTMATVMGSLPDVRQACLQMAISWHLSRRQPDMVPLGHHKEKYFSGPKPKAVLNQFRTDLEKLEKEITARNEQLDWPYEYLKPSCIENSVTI
#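 Purified human 12hLO at 150 nM in 25 mM Hepes, 0.01% Triton X-100, pH 7.0, preincubated 15 min at room temperature with compound. Reaction started with 40 uM arachidonic acid, 30 min at room temperature. Hydroperoxide measured by Fe-xylenol orange, 573/405 nm absorbance ratio.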
# TDP1 cell CPT: qHTS for Inhibitors of human tyrosyl-DNA phosphodiesterase 1 (TDP1): qHTS in cells in presence of CPT. Potency, µM (doses to about 46.2 µM), without a hit: at the highest dose activity change, negative = growth inhibition, hits mostly inhibitors. 420,000 tested, 12% active. chicken DT40 Tdp1-/-;hTDP1 cells + 20 nM CPT, ATP luminescence, 48 h; also: potency is read from the fitted curve at half-maximal effect; nearly all actives have a fitted effect of over 55% in size
#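 Chicken DT40 Tdp1-/- cells complemented with human TDP1, 400 cells/well, exposed to compounds plus 20 nM camptothecin for at least 48 h at 37 C; viability read as ATP content by CellTiter-Glo luminescence.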
# DT40 TDP1 no CPT: qHTS for Inhibitors of human tyrosyl-DNA phosphodiesterase 1 (TDP1): qHTS in cells in absence of CPT. AID 686978, 2013. DT40 Tdp1-/- hTDP1 cells, no CPT, ATP luminescence, 48 h. 420,000 tested, 15% active. Potency, µM (doses to about 46.2 µM), for inactives: at the highest dose activity change, negative = growth inhibition, usual class: inhibitors; also: potency is read from the fitted curve at half-maximal effect; nearly all actives have a fitted effect of over 55% in size
#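 Growth of hTDP1-complemented DT40 Tdp1-knockout cells is measured by ATP luminescence after at least 48 hr compound exposure at 37 °C, with DMSO substituting for the 20 nM CPT used in the parallel screen.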
# HT1080 IDH1KD tx: qHTS for induction of synthetic lethality in tumor cells producing 2HG: qHTS for the HT-1080-IDH1KD cell line. HT-1080 IDH1 knockdown viability, ATP luminescence, 48 h. Potency, µM (titrated, usually from 46.1 µM), without a hit: at the top dose activity, negative = toxicity, most hits filed as cytotoxic. 360,000 tested, 2% active;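 also: potency is read from the fitted curve at half-maximal effect; 0% = DMSO wells and -100% = cell-free medium wells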
#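 % activity derives from luminescence (CellTiter-Glo), normalised to DMSO and no-cell wells. HT-1080-IDH1KD cells, 750/well, had 48 h compound exposure at 37 °C.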
# HT1080-NT tox: qHTS for induction of synthetic lethality in tumor cells producing 2HG: qHTS for the HT-1080-NT fibrosarcoma cell line | 360,000 tested, 1.6% active | AID 686970, 2013 | Potency, µM (doses to about 46.1 µM), without a hit: at the highest dose activity, negative = less viability, most hits filed as cytotoxic | HT-1080-NT fibrosarcoma viability, CellTiter-Glo ATP luminescence, 48 h;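 also: NT is the 2HG producing partner of a matched IDH1 knockdown line; potency is read from the fitted curve at half-maximal effect; 0% = DMSO-treated cells and -100% = media-only wells without cells; nearly all actives have a fitted effect of over 55% in size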
#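 HT-1080-NT fibrosarcoma cells (2HG-overproducing), 750 cells/well in RPMI with 5% FBS, dosed after 2 h and incubated 48 h at 37C. CellTiter-Glo luminescence normalized to DMSO and no-cell wells; concentration-response curves fitted and classed.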
# IL1B secr inh: qHTS for Inhibitors of Inflammasome Signaling: IL-1-beta AlphaLISA Primary Screen; THP-1 LPS/ATP IL-1B secretion, AlphaLISA, 16 h; stronger effect = lower value; activity change, % at 57.5 µM; 360,000 tested, 4.7% active; in the data active = activity change below about -50%; inconclusive = mostly about -30% to -49%
#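 THP-1 cells pretreated 1 hr with compounds (up to 57.5 uM final), then stimulated with LPS (250 ng/mL final) plus ATP (1.25 mM final); secreted IL-1B measured by AlphaLISA after 16 hr, decreased signal indicating inhibition.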
# Numbers without * were called inactive; ? = inconclusive; . = no result given; [ ] = remark or other dose. Many of the other results were omitted from the sample, so hits are more common in it than they were. Unless noted, calls follow the shape of the dose curve; as a rule, active = well fitted curve in the direction sought with a large enough effect; inconclusive = small, poorly fitted or top-dose-only effect, or another doubt; inactive = no such curve, though single readings can be large; an effect the other way counts as inactive or inconclusive. Unless noted, % is scaled to controls: 0 for no effect and ±100 for the full control effect.
SMILES,ALOX12 inh,TDP1 cell CPT,DT40 TDP1 no CPT,HT1080 IDH1KD tx,HT1080-NT tox,IL1B secr inh
Cc1ccc(S(=O)(=O)Nc2ccc(-c3ccc(N4CCCCCC4)nn3)cc2)cc1C,-11.7%,2.91µM*,-49.3%,.,.,.
CCOc1ccc(Nc2ncnc3c2cnn3Cc2ccccc2)cc1,?,?,-26.3%,?,?,-15.3
Cc1onc(-c2ccccc2Cl)c1C(=O)NCc1nc(-c2ccccc2)no1,92.8%,9.2µM*,9.2µM*,-8.2%,-6.0%,-11.6
CN1/C(=C\C=N\O)C(C)(C)c2ccccc21,-16.4%,-28.5%,-25.3%,19.6%,6.8%,22.0
Clc1ccc(SCCCCN2CCNCC2)cc1,?,20.6µM*,18.4µM*,?,?,0.0
COc1ccc(CN(Cc2ccccn2)C(=O)CN2C(=O)C(C)Oc3ccccc32)cc1 (stereo not given),0.4%,?,20.6µM*,9.8%,6.0%,-4.9
COc1ccccc1NS(=O)(=O)c1ccc(N/N=C/c2ccccc2OCC(=O)O)c([N+](=O)[O-])c1,?,-7.5%,-7.2%,-13.6%,-16.7%,-3.2
CCOC(=O)C1CCN(c2cc(C)nc3ccc(OC)cc23)CC1,3.7%,?,16.4µM*,-26.8%,-3.4%,-17.4
CCCC(=O)NC(C)C(c1cccs1)N1CCN(C)CC1 (stereo not given),-4.7%,-12.8%,25.9%,4.9%,11.7%,7.3
NC(=S)N/N=C/c1ccc(-c2cccc([N+](=O)[O-])c2)o1,?,5.17µM*,3.66µM*,3.2%,-2.2%,-5.3
Cc1ccc(S(=O)(=O)Nc2cc(-c3nn(C)c(=O)c4ccccc34)ccc2N2CCOCC2)cc1,14.7%,?,?,10µM*,?,18.3
CC(C)OC(=O)/C(C#N)=C\c1ccc(-c2ccccc2Cl)o1,11.8%,.,.,.,.,.
O=C(CSCc1cnn(-c2ccccc2)c1-n1cccc1)NCc1cccc(Cl)c1,-11.9%,16.4µM*,23.1µM*,.,.,.
COc1ccc(C(=O)N2CCC3(CC2)CN(c2ccc(-c4ccccc4)cc2)C3)cc1,?,27.2%,?,.,.,.
COc1ccc(NC(=O)C2Cc3c(-c4cccc(C(C)=O)c4)ccnc3O2)cc1 (stereo not given),-2.2%,2.31µM*,2.91µM*,1.84µM*,?,-3.4
COC(=O)c1c(NC(C)=O)sc2c1CCCC2,-1.0%,-1.0%,?,-11.6%,-7.0%,17.4
CN(C(=O)Nc1ccccc1C(F)(F)F)C1CCCCC1,9.7%,.,.,.,.,.
CC1CN(CCCCSc2ccc(Cl)cc2)CC(C)O1 (stereo not given),1.78µM*,20.6µM*,?,-3.5%,-8.1%,-26.5
O=C(NCc1ccccc1F)C1CC(c2ccccc2)CN(C(=O)COc2ccccc2)C1 (stereo not given),-0.8%,.,.,.,.,.
COc1cccc(-c2oc3ccccc3c(=O)c2O)c1,.,26.6µM*,26.6µM*,.,.,.
Cc1ccc(C(=O)c2ccccc2C(=O)OCC(=O)Nc2ccc(SC(F)F)cc2)cc1,-22.0%,?,18.4µM*,?,-15.7%,-25.9
CC(=O)NNC(=S)NC(=O)C(c1ccccc1)c1ccccc1,-22.2%,8.2µM*,16.4µM*,?,?,99.8
Cc1ccc(NCc2cccn2-c2nnc(N3CCC(C(=O)NC(C)C)CC3)s2)cc1,-19.1%,?,?,.,.,.
O=C(O)c1ccccc1Nc1ccccc1C(=O)O,-10.9%,-7.2%,-8.1%,-13.5%,-9.5%[9.24 µM],-7.7
O=C(Nc1ccccc1NC(=O)c1ccncc1)c1ccncc1,0.7%,.,.,.,.,.
SMILES,ALOX12 inh,TDP1 cell CPT,DT40 TDP1 no CPT,HT1080 IDH1KD tx,HT1080-NT tox,IL1B secr inh
Fc1ccc(NN2CCOCC2)cc1-c1noc2ccccc12,-23.1%,.,.,.,.,.
c1ccc(N2CCN(c3cnc4ccccc4n3)CC2)cc1,0.0%,?,?,-12.6%,-5.9%,19.8
Nc1ccc2cc3ccccc3cc2c1,-23.7%,?,?,-4.2%,4.9%,-12.7
O=C1CC(c2ccccc2)Cc2[nH]c(=O)c(C(=O)Nc3ccc(F)cc3)cc21 (stereo not given),-1.6%,-2.5%,4.8%,.,.,.
CC[N+](CC)(CC)CCCOC(=O)C1(c2ccccc2)CCCC1,20µM*,.,.,.,.,.
COc1cccc2cc(C(=O)N(C)CCOc3ccc(F)cc3)c(=O)oc12,21.6%,.,.,.,.,.
Cn1c(NCc2cccnc2)nc2cc(-c3cccc(C(F)(F)F)c3)sc2c1=O,-7.9%,?,?,11.5%,-6.2%,2.1
C[C@@H]1CN([C@H](C)CO)C(=O)CCCn2cc(nn2)CO[C@H]1CN(C)C(=O)Nc1ccccc1,0.4%,-26.7%,12.8%,10.4%,12.8%,26.0
O=C(CN1CC(c2ccccc2)CC1=O)N/N=C/c1cc(Br)ccc1O (stereo not given),?,8.2µM*,6.51µM*,?,?,70.8
Cc1ccc(CCNC(=O)CN(c2ccc(C)cc2)S(=O)(=O)c2c(C)noc2C)cc1,29.9%,?,16.4µM*,9.1%,4.0%,-5.4
O=C1CN(C(=O)Cc2ccc(F)cc2)C(c2ccccc2)c2cc(Cl)ccc2N1 (stereo not given),-29.2%,14.6µM*,18.4µM*,.,.,.
CC(C)c1ccc(OCC(=O)NC2CC(C)(C)NC(C)(C)C2)c(Br)c1,-3.6%,?,?,?,-27.2%,-62.1*
C=CCn1c(-c2ccc(OC)cc2)csc1=Nc1c(C)n(C)n(-c2ccccc2)c1=O,-13.5%,20.6µM*,20.6µM*,-14.3%,-18.1%,-19.3
